# JMJD2A Tudor – inhibitors of human JMJD2A Tudor domain | AlphaScreen JMJD2A-Tudor / H3K4me3 peptide binding | Potency, µM (top dose mostly 114 µM), inactives show top-dose activity change, negative = inhibition, most hits filed as inhibitors | actives 4.4% (n = 390,000) | AID 504339; note: % is set by controls: 0 for no effect and ±100 for the full control effect; nearly all actives have a fitted effect of over 50% in size
# G9a block – blocks human histone lysine methyltransferase G9a | Q96KQ7 | G9a H3K9 monomethylation, AlphaScreen, 2 h | Potency, µM (highest dose often 102 µM), for the others: at the top dose activity, negative = inhibition, hits mostly inhibitors | actives 8.8% (n = 350,000) | AID 504332; note: % is set by controls: 0 for no effect and ±100 for the full control effect; nearly all actives have a fitted effect of over 75% in size
# Target sequence (Q96KQ7 913-1193 limits assumed): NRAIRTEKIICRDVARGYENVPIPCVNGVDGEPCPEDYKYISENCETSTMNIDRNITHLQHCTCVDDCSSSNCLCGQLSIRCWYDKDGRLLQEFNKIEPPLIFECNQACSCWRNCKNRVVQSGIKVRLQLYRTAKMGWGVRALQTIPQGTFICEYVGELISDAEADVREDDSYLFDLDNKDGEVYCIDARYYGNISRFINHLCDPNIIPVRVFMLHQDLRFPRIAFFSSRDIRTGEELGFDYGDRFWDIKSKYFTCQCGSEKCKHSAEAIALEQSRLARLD
#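 AlphaScreen read-out: biotin-H3K9 peptide (500 nM) methylation by 20 nM enzyme with 20 uM SAM, 2 h at room temperature after 15 min compound preincubation; anti-monomethyl H3K9 antibody plus donor/acceptor beads, 10 min dark.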
# HP1b chromo inh – blocks HP1-beta chromodomain binding to methylated histone tails; P83916; AlphaScreen HP1-beta / biotin-H3K9me3 peptide binding; Potency, µM (series often up to 114 µM), inactives show at the top dose activity change, negative = inhibition, most hits filed as inhibitors; actives 0.56% (n = 390,000); AID 540317; note: nearly all actives have a fitted effect of over 70% in size
# Target sequence (P83916 whole entry, looked up): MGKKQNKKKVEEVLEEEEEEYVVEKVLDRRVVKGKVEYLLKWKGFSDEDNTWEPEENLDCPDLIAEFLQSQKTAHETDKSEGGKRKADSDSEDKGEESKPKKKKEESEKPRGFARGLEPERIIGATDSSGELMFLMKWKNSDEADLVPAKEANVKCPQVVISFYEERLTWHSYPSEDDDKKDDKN
#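 Compound inhibition of the preformed complex between 50 nM HP1-beta and 50 nM biotinylated H3K9me3 peptide was read by AlphaScreen. Buffer was PBS pH 7.4 with 0.01% Tween-20. Incubations ran 30 min at room temperature, with 10 ug/mL donor/acceptor beads.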
# Sfp inh – Sfp phosphopantetheinyl transferase inhibition. Q9F4F7. Biochemical Sfp PPTase activity, qHTS. Potency, µM, without a hit: largest response in the series, negative = inhibition, actives largely listed as inhibitors. actives 3.5% (n = 310,000). AID 1490;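 note: the enzyme is Sfp with the accession as filed and its product quenches rhodamine fluorescence; 0% = enzyme reaction without inhibitor and -100% = no enzyme wells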
#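 Fluorescence-quenching assay: 15 nM Sfp-PPTase preincubated 15 min at room temperature with compound, then 5 uM rhodamine-CoA and 12.5 uM BHQ-2-labelled YbbR peptide added. Fluorescence (ex 525/em 598 nm) read at start and after 30 min; difference gives rate.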
# PLK1 PBD block – PLK1 (human) polo-box domain binding inhibition. P53350. Plk1 PBD binding of FITC phosphopeptide, fluorescence polarization. Potency, µM, inactives show max response, negative = inhibition, usual class: inhibitors. actives 2.8% (n = 360,000). AID 720504; note: series mostly up to about 57 µM; % is set by controls: 0 for no effect and ±100 for the full control effect; nearly all actives have a fitted effect of over 65% in size
# BAZ2B inh – BAZ2B (human) inhibition; Q9UIF8; AlphaScreen BAZ2B-H3K14Ac peptide displacement; Potency, µM (top dose mostly 114 µM), for the others: at the highest dose activity change, negative = inhibition, hits mostly inhibitors; actives 4.4% (n = 360,000); note: % is set by controls: 0 for no effect and ±100 for the full control effect; nearly all actives have a fitted effect of over 60% in size
#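 Protein-peptide AlphaScreen: BAZ2B 50 nM, b-H3K14Ac 50 nM, 1x PBS pH 7.4 + 0.01% Tween-20. Preincubation 30 min RT; cpd 30 min RT (top 110 uM); beads 20 min RT, light-protected.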
# The depositor's hits bear a star; ? = inconclusive; · = not tested or not shown; ! = not active in a repeat; [ ] = dose if it differs, or a comment. An excerpt weighted towards active compounds, which were near 12% of everything screened. Calls come from the whole dose curve; as a rule, active = well fitted curve in the direction sought with a large enough effect; inconclusive = small, poorly fitted or top-dose-only effect, or another doubt; inactive = no such curve, though single readings can be large; an effect the other way counts as inactive or inconclusive. Potency is the fitted concentration of half-maximal effect.
SMILES,JMJD2A Tudor,G9a block,HP1b chromo inh,Sfp inh,PLK1 PBD block,BAZ2B inh
O=C(NCc1ccccc1)Oc1cccc(Cl)c1,-17%,5%[59 µM],6%,23%,8.4µM*,6%
COc1ccc(-c2nc(CSCC(=O)N3CCN(c4ccc(F)cc4)CC3)c(C)o2)cc1,50µM*,-49%[59 µM],-24%,·,·,-25%
C=CCN1C(=O)/C(=C/c2cc(C)n(-c3ccccn3)c2C)C(=O)NC1=S,-19%,?,26%,?,2.4µM*,-5%
CCOc1ccccc1OCCCCN1CCCC1,32µM*,?,?,?,0%,?
COc1ccc(-n2nc(C(=O)NCC(=O)N3CCC4(CC3)OCCO4)c3ccccc3c2=O)c(OC)c1,6%,7%[12.7 µM],-23%,21%,6%,-1%
O=C(O)c1c[nH]c2ccc(S(=O)(=O)N(CCCl)CCCl)cc12,-6%,18µM*,28%,5%,-4%,2%
Cc1nnc2n1-c1ccc(Cl)cc1C(c1ccccc1)=NC2,·,32%[59 µM],·,13%,·,-14%
O=C1Nc2ccccc2/C1=C/c1cnc[nH]1,-18%,44%[59 µM],17%,14%,0%,?
CC(=O)Nc1ccc(NC(=O)Oc2ccccc2)cc1,-13%,?,9%,12%,-23%,-21%
COc1cccc(-n2c(/C=C/c3cccc(C)c3)nc3ccccc3c2=O)c1,-15%,2%[59 µM],14%,·,·,-3%
Cc1cccc(N2C(=O)NC(=O)/C(=C\c3cc(C)n(-c4sc5c(c4C#N)CCCC5)c3C)C2=O)c1C,?,16µM*,-20%,35µM*,0.75µM*,?
O=C(/C=C/c1ccc(F)cc1)NC(=S)N1C[C@H]2C[C@H](C1)c1cccc(=O)n1C2,-29%,-16%,16%,-4%,-20%,-8%
C#CC(C)(O)CC (stereo not given),·,5%[12.7 µM],·,-2%,·,·
CCOc1ccc(N2C(=O)NC(=O)/C(=C/c3cnc(SC)nc3)C2=O)cc1,?,8.9µM*,-38%,28µM*,11µM*,?
CC[N+](CC)(CC)CCOc1cccc(OCC[N+](CC)(CC)CC)c1OCC[N+](CC)(CC)CC,22µM*,5.3µM*!,25%,?,-11%,-38%
CN(C)C(=S)SC(=S)N(C)C,·,2.5µM*,·,11µM*,·,·
CC1=NN(c2ccccc2)C(=O)C1/C=C1/C(=O)NC(=O)N(c2cccc(C)c2)C1=O (stereo not given),·,-19%[59 µM],·,-13%,·,?
Fc1ccccc1N1CCN(Cc2c(F)cccc2F)CC1,3.5µM*,1.4µM*,?,?,-11%,32µM*
N#CC(C#N)=Cc1ccc(O)c(O)c1,?,8.4µM*,3%,40µM*,-6%,79µM*
CCOC(=O)c1ccccc1C(=O)OCC,-6%,18%[59 µM],55%,7%,-19%,·
CC[N+](C)(C)c1cccc(O)c1,-1%,-12%[59 µM],36%,8%,3%,5%
C[N+](C)(C)CCCl,·,·,·,12%,·,·

# Source: PubChem
